Potency and affinity values are given separately. Records with an inconclusive call do not appear. Activity calls are given as the source filed them. How the calls were made is not given here.
What follows are compounds tested against Cyclin-dependent kinase 5 activator 1 (Homo sapiens) + Cyclin-dependent kinase 5 (Homo sapiens) (UniProt Q15078+Q00535) (assay: blockade of human CDK5 activity – biochemical, cherry-picked samples, set 2, dose response (AID 504545)). Conditions: CDK5/p35 kinase activity, biochemical plate reader; series mostly up to 30 µM; activity change, negative = inhibition: at the top concentration.
Cyclin-dependent kinase 5 activator 1 (Homo sapiens) + Cyclin-dependent kinase 5 (Homo sapiens), sequence (Q00535 whole entry, looked up): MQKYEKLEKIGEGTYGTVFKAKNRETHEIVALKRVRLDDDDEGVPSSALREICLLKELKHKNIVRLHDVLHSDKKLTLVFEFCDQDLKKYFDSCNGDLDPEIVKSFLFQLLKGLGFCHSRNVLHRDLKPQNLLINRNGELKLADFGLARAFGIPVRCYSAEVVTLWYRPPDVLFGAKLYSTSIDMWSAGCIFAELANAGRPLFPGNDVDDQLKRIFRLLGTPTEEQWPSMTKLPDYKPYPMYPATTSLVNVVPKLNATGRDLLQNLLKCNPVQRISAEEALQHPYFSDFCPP
Cyclin-dependent kinase 5 activator 1 (Homo sapiens) + Cyclin-dependent kinase 5 (Homo sapiens), sequence (Q15078 whole entry, looked up): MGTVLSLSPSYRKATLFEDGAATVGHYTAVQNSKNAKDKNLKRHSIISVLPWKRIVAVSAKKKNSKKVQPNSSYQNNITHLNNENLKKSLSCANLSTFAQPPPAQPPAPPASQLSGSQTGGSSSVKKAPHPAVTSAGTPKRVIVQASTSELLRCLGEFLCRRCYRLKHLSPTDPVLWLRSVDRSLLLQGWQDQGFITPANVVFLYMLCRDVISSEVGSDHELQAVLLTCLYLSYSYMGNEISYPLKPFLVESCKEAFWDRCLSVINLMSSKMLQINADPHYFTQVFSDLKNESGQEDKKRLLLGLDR

Row | Compound | activity change, negative = inhibition
1 | NC(=O)c1c(Br)n(C2OC(CO)C(O)C2O)c2ncnc(N)c12 (centres undefined) | -11% (inactive)
2 | COc1cc2c(ccc3c4cc(OC)c(OC)cc4c[n+](C)c23)cc1O | -2.52% (inactive)
3 | Nc1ccc(CC2=NCCN2)cc1 | -11.6% (inactive)
4 | Nc1ncnc2c1ccn2[C@@H]1O[C@H](CO)[C@@H](O)[C@H]1O | 1.79% (inactive)
